From PubChem BioAssay (NCATS) come the findings set out here.

Inconclusive results are not listed. Entries that show only a call come without a potency. Values without a mark were called inactive. Active and inactive are the calls of the source. The call rests on the fitted dose curve; in most records, active means well fitted curve in the direction sought with a large enough effect; inconclusive means small, poorly fitted or top-dose-only effect, or another doubt; inactive means no such curve, though single readings can be large; an effect the other way counts as inactive or inconclusive.

For assay [1], the system named is Zika virus NS2B-NS3 protease (linked construct). In words: Confirmatory screen NINDS AMC qHTS for Zika virus inhibitors (AID 1347152). Further: potency means the concentration at half of the fitted maximal effect; nearly all actives have a fitted effect of over 70% in size. The note with it: Purified linked NS2B-NS3, AMC substrate fluorescence. A digest of the protocol:
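Enzyme (1 nM, linked construct) was preincubated with compound for 15 minutes at room temperature in 10 mM Tris-HCl pH 8.0 with 0.01% Tween 20. Bz-Nle-Lys-Arg-Arg-AMC was then added to 10 microM, and AMC fluorescence was recorded immediately and after 15 minutes.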

A short description of assay [2]: ZIKV-mCherry secondary qHTS for Zika virus inhibitors (AID 1347158). Further: top concentration of the series differs between compounds. The note with it: Vero cells, ZIKV-mCherry infection imaging, 48-72 h; series mostly up to 32.6 µM. A digest of the protocol:
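This orthogonal imaging screen measured ZIKV-mCherry infection of Vero cells exposed to compound, MOI 1, 48-72 h. Percent infection came from segmented nuclei scored mCherry-positive above 3 SD of negative controls.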

For assay [3], the system named is Zika virus NS2B-NS3 protease (linked). The assay can be described thus: 384 well plate NINDS AMC confirmatory qHTS for Zika virus inhibitors (AID 1347163). Further: potency means the concentration at half of the fitted maximal effect; nearly all actives have a fitted effect of over 50% in size. The following applies: Recombinant NS2B-NS3 protease, Ac-VKTGKR-AMC fluorescence. Summed up:
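Enzyme (5, 30 or 60 nM final) first met test compounds for ~15 min. The AMC-tagged peptide Ac-VKTGKR-AMC followed at 30 microM. Fluorescence was then recorded at 25 min and scaled against no-enzyme and no-inhibitor wells.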

The test system of assay [4] is Zika virus NS2B-NS3 protease (linked construct). The assay can be described thus: 384 well plate NINDS Rhodamine confirmatory qHTS for Zika virus inhibitors (AID 1347164).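 Further: fluorescence from protease cleavage of Ac-LKRR-rhodamine 110 substrate; potency means the concentration at half of the fitted maximal effect; nearly all actives have a fitted effect of over 65% in size.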 The following applies: rhodamine-110 peptide substrate fluorescence. From the text:
Description: Assay Submitters (PI): Avindra Nath, Ph.D., National Institute of Neurological Disorders and Stroke (NINDS), Bethesda, MD Radhakrishnan Padmanabhan, Ph.D., Georgetown University (GU), Washington D.C. Zika Virus causes congenital defects, including microcephaly and is associated with Guillain-Barre syndrome, eningoencephalitis and myelitis in infected adult. […] Using a target-based approach, we hope to establish a screening paradigm to uncover novel, cell-active NS2B-NS3 protease (Zika Virus) specific inhibitors from NCATS' collection of small molecules using qHTS. […] Four assay panel was created to identify potential Zika Virus inhibitors. Namely, (1) GU unlinked NS2B-NS3 AMC tagged protease qHTS, (2) GU unlinked NS2B-NS3 Rhodamine tagged protease qHTS, (3) NINDS linked NS2B-NS3 AMC tagged protease qHTS, (4) NINDS linked NS2B-NS3 Rhodamine tagged protease qHTS. […]
384-well NINDS Rhodamine Assay: The protease was diluted to 7.5 nM, 40.9 nM, or 82 nM in assay buffer and dispensed into a 96-well PCR plate (Applied Biosystems); 20 or 22 microL was transferred to a black 384-well assay plate (final protease concentration of 5 nM, 30 nM, or 60 nM, respectively). […] After 25 minutes, the fluorescence intensity (excitation: 485 nm, emission: 538 nm) was measured and normalized to no-enzyme and no-inhibitor controls. […]

Assay [5] is described as follows: Confirmatory screen GU Rhodamine qHTS for Zika virus inhibitors qHTS (AID 1347157). Further: nearly all actives have a fitted effect of over 70% in size. The note with it: purified enzyme assay, Rhodamine110 substrate fluorescence, 15 min; series mostly up to 114 µM. Summed up:
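Unlinked NS2B/NS3, 25 nM; Rhod110 peptide, 1.5 microM; compounds, up to 114 microM. Reaction run 15 min at RT in 10 mM Tris-HCl pH 8.0, 0.01% Tween 20; kinetic fluorescence change fitted with a 4-parameter Hill model.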

The test system of assay [6] is Zika virus NS2B-NS3 protease. In words: Primary screen GU AMC qHTS for Zika virus inhibitors (AID 1347154). Further: nearly all actives have a fitted effect of over 70% in size. Further: potency means the concentration at half of the fitted maximal effect. The note with it: Zika NS2B-NS3 unlinked protease, AMC fluorogenic substrate; series mostly up to 54.1 µM. Summed up: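 Unlinked Zika NS2B hydrophilic domain/NS3 protease domain noncovalent complex (25 nM final) in 10 mM Tris-HCl pH 8.0, 0.01% Tween 20, with AMC peptide substrate. Fluorescence (ex 340, em 450 nm) change over 15 min, room temperature; percent inhibition fitted to 4-parameter Hill equation.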

In the case of `CN1C[C@@H]2C[C@H]1CN2c1cc2c(cc1F)c(=O)c(C(=O)O)cn2C1CC1`, in assay [1], the Potency was 16.7 µM (active). As for `O=C(O)Cn1c(C(=O)Nc2nc(-c3ccccc3Cl)cs2)cc2ccccc21`, the Potency is 21.5 µM (active) in assay [1], 70.8 µM (active) in assay [3] and 28.2 µM (active) in assay [4]. Further, the molecule was classed as inactive in assay [2]. With `COc1ccccc1Oc1c(NS(=O)(=O)c2ccc(C(C)(C)C)cc2)nc(-c2ncccn2)nc1OCCO`, the call in assay [5] was inactive. Take `Cn1c(=O)c2c(ncn2CCO)n(C)c1=O`: in assay [6], the Potency entry is “inactive”.

With `CCCCCCCCCCCCCCCCN`, in assay [6], the Potency entry was “inactive”. Consider `CCCCCCCCCCCCCCCCC(C(=O)O)C(O)(CC(=O)O)C(=O)O` (stereo not drawn), for which the Potency in assay [6] is 4.05 µM (active). For the molecule `CC(=O)Nc1ccc(C(=O)O)cc1`, the Potency entry in assay [6] was “inactive”. On the same count and under the same terms, the entry for `Cc1c(NC(=O)c2cccnc2)c(=O)n(-c2ccccc2)n1C` is “inactive”; for `CC(C)NC[C@@H](O)COc1ccc(CC(N)=O)cc1` it is “inactive”. As to `O=C(O)/C=C/c1ccc(Cn2ccnc2)cc1`, the Potency result in assay [6] was “inactive”. Take `Cc1cc(=O)[nH]c(=S)[nH]1`: the Potency result in assay [6] is “inactive”.

With `CCCC(O)C(CC)CO` (stereo not drawn), the Potency entry in assay [6] was “inactive”. Same read-out and setting: the entry for `C/C(=C(\CCO)SS/C(CCO)=C(\C)N(C=O)Cc1cnc(C)nc1N)N(C=O)Cc1cnc(C)nc1N` is “inactive”.

Regarding `CC[C@]12CCCN3CCc4c(n(c5ccccc45)[C@@](O)(C(=O)OC)C1)[C@@H]32`, the Potency result in assay [6] is “inactive”. Still for that read-out and setting: for `CC[N+](C)(CC)CCOC(=O)C1c2ccccc2Oc2ccccc21` the value was “inactive”. Still for that read-out and setting: the entry for `Cc1ccc(S(=O)(=O)NC(=O)NC2CCCCC2)cc1` is “inactive”; for `Cn1c([N+](=O)[O-])cnc1COC(N)=O` it is “inactive”; for `Nc1ncnc(Nc2ccccc2)n1` it is “inactive”.

Turning to `CC(=O)OC[C@H]1O[C@@](COC(C)=O)(O[C@H]2O[C@H](COC(C)=O)[C@@H](OC(C)=O)[C@H](OC(C)=O)[C@H]2OC(C)=O)[C@@H](OC(C)=O)[C@@H]1OC(C)=O`, in assay [6], the Potency result is “inactive”. The same measure, in the same setting: for `COc1cc(O)cc(O)c1` the value was “inactive”.

Take `COc1ccc2cc(CCC(C)=O)ccc2c1`: the Potency entry in assay [6] is “inactive”.

With `CCOC(=O)c1cccnc1`, the Potency entry in assay [6] is “inactive”.

Consider `CC(=O)N(CC(O)CN(C(C)=O)c1c(I)c(C(=O)NCC(O)CO)c(I)c(C(=O)NCC(O)CO)c1I)c1c(I)c(C(=O)NCC(O)CO)c(I)c(C(=O)NCC(O)CO)c1I` (stereo not drawn), for which the Potency entry in assay [6] was “inactive”.

`CCOC(=O)[C@H](CCc1ccccc1)N[C@@H](C)C(=O)N1Cc2cc(OC)c(OC)cc2C[C@H]1C(=O)O`: in assay [6], the Potency entry is “inactive”.

On to `CN1C(=O)CC(c2ccccc2)C1=O` (stereo not drawn), for which the Potency entry in assay [6] is “inactive”. Same read-out and setting: for `OCc1ccc(Cl)cc1Cl` the value was “inactive”; for `NC(=O)NC1NC(=O)NC1=O` (stereo not drawn), “inactive”; for `NC(N)=NS(=O)(=O)c1ccc(N)cc1`, “inactive”.

On to `CC1CCc2cc(F)cc3c(=O)c(C(=O)O)cn1c23` (stereo not drawn), for which, in assay [6], the Potency entry was “inactive”. On the same count and under the same terms, the entry for `CN1CCN(C(=O)C2CCCCC2)CC1` is “inactive”. On to `NC(N)=NCCN1CCCCCCC1`, for which the activity change, negative = inhibition in assay [6] is -2.2% [at 0.59 µM]. Take `Cc1cc(O)cc(C)c1Cl`: the Potency entry in assay [6] is “inactive”. Same read-out and setting: for `Nc1c2c(nc3c1CCC3)CCCC2` the value was “inactive”; for `NS(=O)(=O)c1ccc(NC(=O)CCC(=O)O)cc1`, “inactive”. In the case of `CNCc1ccccc1`, in assay [6], the Potency result was “inactive”. The same measure, in the same setting: for `C[C@]1(Cn2ccnn2)[C@H](C(=O)O)N2C(=O)C[C@H]2S1(=O)=O` the value was “inactive”; for `CNc1c2c(nn1C)CCCC2`, “inactive”.

As to `CC(=O)N(CC(O)CO)c1c(I)c(C(=O)NCC(O)CO)c(I)c(C(=O)NCC(O)CO)c1I` (stereo not drawn), the Potency result in assay [6] was “inactive”.

Take `O=C(O)CCC(=O)O`: the Potency entry in assay [6] was “inactive”.

Turning to `CCOC(=O)OC(C)OC(=O)[C@@H]1N2C(=O)[C@@H](NC(=O)[C@H](N)c3ccccc3)[C@H]2SC1(C)C` (stereo partly drawn), the Potency result in assay [6] was “inactive”.
